Out of some 69,000 compounds screened, about 8,600 (12%) showed an effect of 50% or more. For the sample, strong results were picked, then their nearest neighbours and some compounds at random.
test system: Plasmodium berghei; experiment: Screen against P. berghei liver stage (PbLuc), transformed with Luciferase, at 10uM; type: functional, HepG2; conditions: tested at 10 uM

Compound | INHIBITION
CC(C)C(=O)Nc1cccc(C(=O)Nc2ccccn2)c1 | 8.99%
CCO[C@H]1CN(C)C[C@@H]1NC(=O)c1cc(C)nc2c(C)c(C)ccc12 | 35%
CCn1nc(C)c(CNC(=O)c2nnc3ccccc3n2)c1C | 58.2%
Cc1cc(C)n2ncc(CN3CCC(n4cc(CCO)nn4)CC3)c2n1 | 58.6%
NC(=O)c1ccc(NC(=O)c2ccncc2Cl)cn1 | 13.8%
CC(C)CN1CC[C@@H]2[C@@H]1CCN2S(=O)(=O)c1cn(C)cn1 | 13.7%
CCSc1nnc([C@@H](N)CC(C)C)o1 | -4.56%
Cc1nnc2n1CCN(C(C)c1nnc(-c3cccs3)o1)C2 (centres undefined) | 13.5%
CC1(C)CN(Cc2cc(C3CCCCC3)no2)CC[C@]1(C)O | 47.7%
CC(C#N)(NC(=O)c1ccc(C#N)cc1)C1CC1 (centres undefined) | 2.45%
CN1CCOCC12CCN(c1ccc(C#N)cc1)CC2 | -15.3%
Cc1cccn2c(CC(=O)N3CCC(CCn4cccn4)CC3)cnc12 | 71.3%
COCCOC(=O)N1CCN2C[C@@H](CO)[C@H](c3ccccc3)[C@H]2C1 | -8.8%
Cn1cccc1C(=O)N1CCC2(CC1)CCN2S(C)(=O)=O | 20.1%
COc1cc(C(=O)NS(=O)(=O)c2ccc(C#N)cc2)ccc1C | 15.5%
COc1cc(C(=O)NS(=O)(=O)c2cccc(C#N)c2)cc(Cl)c1OC | -5.25%
Cc1cnc(Nc2nccnc2C2CCN(C)CC2)s1 | 7.39%
Cc1nc(C(C)C)sc1C(=O)N1CCC(N2CCSCC2)CC1 | 1.86%
Cn1nc(C2CCCC2)c(-c2ccc3c(c2)OCO3)c1N | 48%
Cc1c(C(=O)O)cnn1-c1ccc(-c2nc(C3CC3)no2)cn1 | 34%
Cc1csc2c(N3CCNC(C(=O)NCc4cccnc4)C3)ncnc12 (centres undefined) | 16.9%
O=C(c1ccncc1)N1CCCn2nnc(COCCO)c2C1 | 29.8%
CC(Cn1cccn1)NC(=O)c1cccs1 (centres undefined) | -40.2%

Compound | INHIBITION
O=C(NC1CC1)c1cc2c(s1)CCN2C(=O)C1CC1 | 51.4%
CC(=O)N1CCN(CCNc2snc(Cl)c2C#N)CC1 | -4.93%
Cc1ccc(C(=O)N2CCOCC2C(N)=O)c(F)c1 (centres undefined) | 54.5%
O=C(NCc1ccccc1CN1CCC(O)CC1)Nc1ccccc1 | 40.2%
Cc1cccc(CN2C(=O)CCC23CCN(C(=O)N2CCCC2)CC3)n1 | 18.6%
CC(C)NC(=O)C1(Cc2ccccc2-c2cccs2)CCNC1 (centres undefined) | 41.2%
CC(=O)c1cccc(NC(=O)CCn2nc(-c3cccs3)oc2=O)c1 | 29.2%
O=C(NCc1ccccn1)[C@@H]1CCO[C@@H]2CCN(Cc3ccoc3)C[C@H]21 | 54.6%
Cc1n[nH]cc1CNC(=O)CCCc1cccs1 | 54.5%
Cc1ccc(C(=O)NS(=O)(=O)Cc2ccc(F)cc2)cc1S(C)(=O)=O | 41.6%
Cc1ccc(CN(C)Cc2nc3ccc(F)cc3[nH]2)cn1 | 44.2%
COc1ccc(-c2cc(C3CCNCC3)ccn2)cc1 | 23.9%
CCc1nnc2n1CCN(C(=O)c1ccccc1OCC1CC1)C2 | 7.21%
O=C(NCc1nnc2n1CCCCC2)N1CCC2(CCCCC2)C1 | 47.9%
COc1ccccc1NC(=O)NCc1nnc(SC)n1C | 8.125%
O=c1ccc2c(n1CCN1CCCC1)CCN(c1ncccn1)CC2 | 29.5%
CC(=O)NCC1CCN(CC2CCOc3ccccc3C2)CC1 (centres undefined) | 37.8%
CC(C)c1nnc(NC(=O)NC2CCOc3ccccc32)s1 (centres undefined) | 32.2%
CCCN(C1CCc2ccccc2C1)S(C)(=O)=O (centres undefined) | 2.97%
CC(=O)N1N=C(c2ccco2)OC1C(=O)NCCc1ccc(O)cc1 (centres undefined) | 48%
O=C(NCC(O)c1cccc(F)c1)c1cccnc1O (centres undefined) | 50.1%
Cn1cc(NC(=O)NCc2ccoc2)ccc1=O | 47.4%
COC(=O)c1cccc(CNC(=O)c2cc(C(C)C)n(C)n2)c1 | -55.1%

Compound | INHIBITION
COc1ccc(C)cc1NC(=O)c1coc(C)n1 | 60.9%
Cc1cccc(-c2noc(CN3CCc4c(ncn4C4CC4)C3)n2)c1 | 18.3%
CN1CCCN(c2nccc(-c3c[nH]nc3C3CCCCC3)n2)CC1 | 68.9%
O=C(Cn1nc(Br)nc1Br)N1CCCC1 | 27.4%
COCc1nc2cc(NCc3sc(C)nc3C)ccc2o1 | 65.4%
N#Cc1ccc(C2CC(=O)Nc3c(C(=O)O)nsc32)cc1 (centres undefined) | -38.7%
O=S(=O)(C1CC1)N1CC[C@]2(C[C@@H](Oc3ccccn3)CO2)C1 | 17.3%
CN(C)c1nc2c(c(N3CCC(O)CC3)n1)CN(CC(C)(C)C)CC2 | 22.4%
CCc1nc(C2CCCN(C(=O)c3ccccc3F)C2)no1 (centres undefined) | 60.5%
O=C(Cc1cccc(F)c1)N1CCN2C[C@H](Oc3cncnc3)C[C@H]2C1 | 39.4%
COCC(=O)NC1CC2(CCN(CCO)CC2)c2ccccc21 (centres undefined) | 33.1%
COCc1nc(C(=O)N2CCCC(n3nc(C)nc3C)C2)cs1 (centres undefined) | 26.4%
OC(CN1CCN(Cc2nnc(C3CC3)o2)CC1)c1ccccc1 (centres undefined) | -7.06%
Cc1noc(C)c1CN1CCCC2(CCN(CC3CCCC3)C2)C1 (centres undefined) | 49.4%
CCCC(=O)Nc1cc(C(=O)NC(C)Cc2ccncc2)ccc1C (centres undefined) | 57.5%
O=C(Nc1ccccc1)c1cc2n(n1)CCCN(C(=O)c1ccc[nH]1)C2 | 28.5%
Cc1cccn2c(=O)cc(OC(=O)c3ccccc3)nc12 | -19.7%
COc1cccc2c1OCC(CNc1cc(N)nc(SC)n1)C2 (centres undefined) | 1.94%
Cc1csc(CCNC(=O)C2CCN(CC(N)=O)CC2)n1 | -23.5%
Cc1cccc(CN2C[C@@H]3CN(C(=O)[C@H]4CCCO4)C[C@@H]3C2=O)c1 | 58.2%
CCc1nnc(Nc2cccc(C3CCN(C(C)=O)CC3)n2)s1 | -28.6%
CC(C)N(C)Cc1noc2c1CN(C(=O)c1ccsc1)CC2 | -18.5%
CC1CCN(CCNCc2cc(-c3ccccc3)cn3nnnc23)CC1 | 23.2%
